VDR inh: Inhibitors of the vitamin D receptor (VDR): qHTS; Potency, µM, for the others: max response, negative = inhibition, hits mostly inhibitors; Vitamin D3 receptor (Homo sapiens), P11473; VDR-SRC2-3 peptide fluorescence polarization, 2 h; actives 0.93% (n = 400,000); note: % is set by controls: 0 for no effect and ±100 for the full control effect
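Fluorescence polarization assay measuring small-molecule disruption of VDR binding to the coregulator peptide SRC2-3. Compounds were pin-transferred (23 nl) into the reagent mix and incubated 2 h at room temperature before reading.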
JMJD2A Tudor inh: qHTS Assay for Inhibitors of JMJD2A-Tudor Domain; AlphaScreen JMJD2A-Tudor / H3K4me3 peptide binding; Potency, µM (doses to about 114 µM), without a hit: at the highest dose activity change, negative = inhibition, most hits filed as inhibitors; actives 4.4% (n = 390,000); AID 504339, 2011; note: % is set by controls: 0 for no effect and ±100 for the full control effect; nearly all actives have a fitted effect of over 50% in size
L3MBTL1 block: qHTS Assay for the Inhibitors of L3MBTL1; Potency, µM (highest dose often 57.1 µM), inactives show at the top dose activity, negative = inhibition, most hits filed as inhibitors; AlphaScreen L3MBTL1–H3K9me1 peptide binding; actives 0.66% (n = 230,000); Lethal(3)malignant brain tumor-like protein 1 (Homo sapiens), Q9Y468; note: % is set by controls: 0 for no effect and ±100 for the full control effect; nearly all actives have a fitted effect of over 60% in size
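AlphaScreen proximity signal between nickel-chelate acceptor and streptavidin donor beads (final 10 ug/mL) reports binding of 50 nM L3MBTL1 to 75 nM biotin-H3 K9me1 peptide; complex incubated with compounds 30 min at room temperature; cefsulodin titration as control.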
HP1b chromo inh: HTS for Inhibitors of HP1-beta Chromodomain Interactions with Methylated Histone Tails. Chromobox protein homolog 1 (Homo sapiens), P83916. AlphaScreen HP1-beta / biotin-H3K9me3 peptide binding. Potency, µM (titrated, usually from 114 µM), for the others: top-dose activity change, negative = inhibition, actives largely listed as inhibitors. actives 0.56% (n = 390,000). AID 540317, 2011; note: nearly all actives have a fitted effect of over 70% in size
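HP1-beta protein (50 nM final) preincubated 30 min at room temperature with biotinylated H3(1-18)K9me3 peptide (50 nM) in PBS pH 7.4, 0.01% Tween-20, then compound added for 30 min. AlphaScreen streptavidin donor/nickel chelate acceptor beads (10 ug/mL final), 30 min dark, luminescence read.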
PLK1 PBD block: qHTS for Inhibitors of PLK1-PDB (polo-like kinase 1 - polo-box domain): Primary Screen; Potency, µM, for inactives: max response, negative = inhibition, most hits filed as inhibitors; actives 2.8% (n = 360,000); Plk1 PBD binding of FITC phosphopeptide, fluorescence polarization; AID 720504, 2013; note: series mostly up to about 57 µM; % is set by controls: 0 for no effect and ±100 for the full control effect; nearly all actives have a fitted effect of over 65% in size
BAZ2B inh: qHTS Assay for Inhibitors of BAZ2B; actives 4.4% (n = 360,000); AID 504333, 2011; Bromodomain adjacent to zinc finger domain protein 2B (Homo sapiens), Q9UIF8; Potency, µM (top dose mostly 114 µM), for the others: top-dose activity change, negative = inhibition, usual class: inhibitors; AlphaScreen BAZ2B-H3K14Ac peptide displacement; note: % is set by controls: 0 for no effect and ±100 for the full control effect; nearly all actives have a fitted effect of over 60% in size
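Compounds, titrated to a top concentration of 110 uM, were incubated 30 min at room temperature with preformed BAZ2B/acetyl-K14 H3 peptide complex (50 nM each). Proximity signal was measured by AlphaScreen after 20 min with beads.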
* hit, by the source's call; [ ] = remark or other dose. Sampled rows, rich in hits. Any-hit rate of the full collection: about 6.9%. Calls come from the whole dose curve; as a rule, active = well fitted curve in the direction sought with a large enough effect; inconclusive = small, poorly fitted or top-dose-only effect, or another doubt; inactive = no such curve, though single readings can be large; an effect the other way counts as inactive or inconclusive. Potency is the fitted concentration of half-maximal effect.

For O=c1[nH]c(=O)n([C@@H]2C[C@H](O)[C@H](CO)O2)cc1C(F)(F)F the results were VDR inh 2.6%.
For CN(Cc1ccncc1)C(=O)[C@@H]1CCCN1C(=O)[C@@H]1CCCN1 the results were PLK1 PBD block -9.6%.
For Cc1cc(C2=NNC(=NC3CC3)SC2)c(C)n1-c1ccccc1F the results were VDR inh inconclusive, JMJD2A Tudor inh 28.2µM*, L3MBTL1 block -7.8%, HP1b chromo inh inconclusive, PLK1 PBD block 26.7µM* and BAZ2B inh inconclusive.
`O=C1Nc2ccccc2/C1=N/N=C/c1ccc(-c2ccc([N+](=O)[O-])cc2)o1` gave VDR inh -12.4%, JMJD2A Tudor inh -26.0%, L3MBTL1 block -4.3%, HP1b chromo inh -0.5%, PLK1 PBD block -1.4% and BAZ2B inh inconclusive.
`COc1ccc(C(=O)N/N=C/c2ccc(OC)c(CN3CCCc4ccccc43)c2)cc1` gave VDR inh -20.1%, JMJD2A Tudor inh inconclusive, L3MBTL1 block inconclusive, HP1b chromo inh -2.2%, PLK1 PBD block -9.0% and BAZ2B inh inconclusive.
O=c1[nH]c2cc3c(cc2cc1CN(Cc1ccccc1)Cc1nnnn1Cc1ccco1)OCCO3 was read as VDR inh inconclusive, JMJD2A Tudor inh inconclusive, L3MBTL1 block inconclusive, HP1b chromo inh -20.5% and PLK1 PBD block inconclusive.
Screening Cc1ccc(NC(=O)C[n+]2cc(-c3ccc(C)cc3)n3c2CCC3)cc1 returned VDR inh 12.2%, JMJD2A Tudor inh 8.91µM*, L3MBTL1 block 6.6%, HP1b chromo inh 16.7%, PLK1 PBD block -3.2% and BAZ2B inh 3.8%.
For COC(=O)CSc1nnc(CNS(=O)(=O)c2ccc(C)cc2)n1C the results were VDR inh 18.9%, JMJD2A Tudor inh 11.0%, L3MBTL1 block 36.2%, HP1b chromo inh 27.2%, PLK1 PBD block -0.9% and BAZ2B inh 20.4%.
Screening COc1ccc(-c2cc(-c3ccccc3)nc(SC(C)C(=O)O)c2C#N)cc1 (stereo unspecified) returned VDR inh inconclusive, JMJD2A Tudor inh -16.3%, L3MBTL1 block -5.7%, HP1b chromo inh 3.8%, PLK1 PBD block 26.7µM* and BAZ2B inh inconclusive.
COC(=O)c1nc(-c2ccccc2)nc(-c2ccccc2)c1C(=O)OC was read as VDR inh -8.0%, JMJD2A Tudor inh 2.1%, HP1b chromo inh 31.3% and PLK1 PBD block -10.6%.
Screening O/N=C\c1cccn1-c1ccc(Br)cc1 returned VDR inh -4.1%, JMJD2A Tudor inh 79.4µM*, HP1b chromo inh -33.4%, PLK1 PBD block -15.6% and BAZ2B inh inconclusive.
`C=CCn1c(C)cc(-c2csc(NC(=O)C3=COCCO3)n2)c1C` gave VDR inh -18.6%, JMJD2A Tudor inh -22.8%, L3MBTL1 block -6.2%, HP1b chromo inh -8.5%, PLK1 PBD block -6.5% and BAZ2B inh -33.7%.
`O=C(NCC(=O)N(c1cccc(F)c1)C(C(=O)NC1CCCC1)c1cccnc1)c1cccs1` (stereo unspecified) gave VDR inh -12.2%, JMJD2A Tudor inh -29.3%, L3MBTL1 block inconclusive, HP1b chromo inh 20.3%, PLK1 PBD block 3.6% and BAZ2B inh 5.1%.
`CCC(=O)c1ccccc1OCCN1CCN(CC)CC1` gave VDR inh 6.6%, JMJD2A Tudor inh 14.1µM*, L3MBTL1 block 11.7%, HP1b chromo inh inconclusive, PLK1 PBD block -11.9% and BAZ2B inh 35.5µM*.
`COc1cc(CN2CCNC(=O)C2CC(=O)N(C)CCC2CCOCC2)cc(OC)c1` (stereo unspecified) gave VDR inh inconclusive, JMJD2A Tudor inh inconclusive, HP1b chromo inh 22.1%, PLK1 PBD block 26.7µM* and BAZ2B inh -8.0%.

Assay outcomes from PubChem BioAssay.
